Laboratory results from the supplement of paper PMC11026393.

Assays:
Test in all cases: difference in mean normalized H2B-mRuby nuclear fluorescence intensity relative to DMSO control (normalized intensity difference (DMSO = 0)); higher = stronger increase in transgene reporter fluorescence
Details in all cases: 24 h
H1299 = tested on: H1299
Method in brief: (§1)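 What the table gives is the change in mean per-nucleus normalized H2B-mRuby intensity against DMSO-treated cells. It was measured in H2B-mRuby2-expressing cancer cell lines after 24 h of drug treatment at equal DMSO, imaged unstained on a Leica DMI8 at 541–551 nm excitation and 565–605 nm emission over about 3 repeats of 4 fields each.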

LN-18 = tested on: LN-18
Method in brief: as §1

SK-OV-3 = tested on: SK-OV-3
Method in brief: as §1

COC1=C2C[C@@H](C)C[C@H](OC)[C@H](O)[C@@H](C)/C=C(\C)[C@H](OC(N)=O)[C@@H](OC)/C=C\C=C(/C)C(=O)NC(=CC1=O)C2=O (concentration unit: nM)
difference (H1299; concentration: 5): -0.0197 | difference (H1299; concentration: 25): 0.305 | difference (H1299; concentration: 50): 0.532 | difference (H1299; concentration: 100): 0.567 | difference (H1299; concentration: 500): 0.435

Nc1ncn([C@@H]2O[C@H](CO)[C@@H](O)[C@H]2O)c(=O)n1 (concentration unit: uM)
difference (LN-18; concentration: 1): 0.03 | difference (LN-18; concentration: 2.5): 0.0353 | difference (LN-18; concentration: 5): 0.0211 | difference (LN-18; concentration: 10): 0.0474 | difference (LN-18; concentration: 20): 0.00195 | difference (SK-OV-3; concentration: 1): 0.0139 | difference (SK-OV-3; concentration: 2.5): -0.0364 | difference (SK-OV-3; concentration: 5): 0.0517 | difference (SK-OV-3; concentration: 10): 0.126 | difference (SK-OV-3; concentration: 20): 0.105

O=C(/C=C/c1cccc(S(=O)(=O)Nc2ccccc2)c1)NO (concentration unit: uM)
difference (H1299; concentration: 0.25): 0.186 | difference (H1299; concentration: 0.5): 0.231 | difference (H1299; concentration: 1): 0.491 | difference (H1299; concentration: 2.5): 0.854 | difference (H1299; concentration: 5): 1.19

COc1cc([C@@H]2c3cc4c(cc3[C@@H](O[C@@H]3O[C@@H]5CO[C@@H](C)O[C@H]5[C@H](O)[C@H]3O)[C@H]3COC(=O)[C@H]23)OCO4)cc(OC)c1O (concentration unit: uM)
difference (H1299; concentration: 0.5): 0.147 | difference (H1299; concentration: 1): 0.0921 | difference (H1299; concentration: 2.5): 0.108 | difference (H1299; concentration: 5): 0.206 | difference (H1299; concentration: 10): 0.153 | difference (H1299; concentration: 20): 0.189 | difference (LN-18; concentration: 1): 0.0338 | difference (LN-18; concentration: 2.5): 0.04 | difference (LN-18; concentration: 5): 0.0489 | difference (LN-18; concentration: 10): 0.0688 | difference (LN-18; concentration: 20): 0.0487 | difference (SK-OV-3; concentration: 1): 0.0528 | difference (SK-OV-3; concentration: 2.5): 0.00327 | difference (SK-OV-3; concentration: 5): 0.00917 | difference (SK-OV-3; concentration: 10): 0.159 | difference (SK-OV-3; concentration: 20): 0.266

CC(=O)O[C@H]1C(=O)[C@@]2(C)[C@H]([C@H](OC(=O)c3ccccc3)[C@]3(O)C[C@H](OC(=O)[C@H](O)[C@@H](NC(=O)c4ccccc4)c4ccccc4)C(C)=C1C3(C)C)[C@]1(OC(C)=O)CO[C@@H]1C[C@@H]2O (concentration unit: nM)
difference (H1299; concentration: 10): -0.0339 | difference (H1299; concentration: 25): -0.0112 | difference (H1299; concentration: 50): 0.134 | difference (H1299; concentration: 100): 0.374 | difference (H1299; concentration: 1000): 0.566

CO[C@H]1/C=C\C=C(/C)C(=O)NC2=CC(=O)C(NCCN(C)C)=C(C[C@@H](C)C[C@H](OC)[C@H](O)[C@@H](C)/C=C(\C)[C@@H]1OC(N)=O)C2=O (concentration unit: nM)
difference (H1299; concentration: 5): 0.0988 | difference (H1299; concentration: 25): 0.27 | difference (H1299; concentration: 50): 0.565 | difference (H1299; concentration: 100): 0.538 | difference (H1299; concentration: 500): 0.571

Cn1ncnc1[C@H]1c2n[nH]c(=O)c3cc(F)cc(c23)N[C@@H]1c1ccc(F)cc1 (concentration unit: uM)
difference (H1299; concentration: 1): 0.0403 | difference (H1299; concentration: 2.5): -0.0275 | difference (H1299; concentration: 5): 0.00616 | difference (H1299; concentration: 10): 0.00511 | difference (H1299; concentration: 25): 0.0863

CO[C@H]1C[C@@H]2CC[C@@H](C)[C@@](O)(O2)C(=O)C(=O)N2CCCC[C@H]2C(=O)O[C@H]([C@H](C)C[C@@H]2CC[C@@H](O)[C@H](OC)C2)CC(=O)[C@H](C)/C=C(\C)[C@@H](O)[C@@H](OC)C(=O)[C@H](C)C[C@H](C)/C=C/C=C/C=C/1C (concentration unit: nM)
difference (H1299; concentration: 2.5): -0.0109 | difference (H1299; concentration: 10): 0.177 | difference (H1299; concentration: 25): 0.0761 | difference (H1299; concentration: 50): 0.0674 | difference (H1299; concentration: 250): 0.0406

Cc1nc(Nc2ncc(C(=O)Nc3c(C)cccc3Cl)s2)cc(N2CCN(CCO)CC2)n1 (concentration unit: nM)
difference (LN-18; concentration: 25): 0.0292 | difference (LN-18; concentration: 100): 0.0217 | difference (LN-18; concentration: 250): 0.0754 | difference (LN-18; concentration: 1000): 0.0482 | difference (LN-18; concentration: 2500): -0.0509 | difference (SK-OV-3; concentration: 25): 0.111 | difference (SK-OV-3; concentration: 100): 0.606 | difference (SK-OV-3; concentration: 250): 0.528 | difference (SK-OV-3; concentration: 1000): 0.636 | difference (SK-OV-3; concentration: 2500): 0.551

CNC(=O)c1cc(Oc2ccc(NC(=O)Nc3ccc(Cl)c(C(F)(F)F)c3)cc2)ccn1 (concentration unit: uM)
difference (H1299; concentration: 1): 0.0342 | difference (H1299; concentration: 2.5): -0.0184 | difference (H1299; concentration: 5): -0.0837 | difference (H1299; concentration: 10): -0.0051 | difference (H1299; concentration: 25): -0.155

COc1cc2ncnc(Nc3ccc(F)c(Cl)c3)c2cc1OCCCN1CCOCC1 (concentration unit: uM)
difference (LN-18; concentration: 1): 0.099 | difference (LN-18; concentration: 2.5): 0.00859 | difference (LN-18; concentration: 5): 0.0147 | difference (LN-18; concentration: 10): 0.0212 | difference (LN-18; concentration: 20): 0.00315 | difference (SK-OV-3; concentration: 1): 0.00612 | difference (SK-OV-3; concentration: 2.5): -0.00968 | difference (SK-OV-3; concentration: 5): 0.0329 | difference (SK-OV-3; concentration: 10): 0.0831 | difference (SK-OV-3; concentration: 20): 0.0836

COc1cccc2c1C(=O)c1c(O)c3c(c(O)c1C2=O)C[C@@](O)(C(=O)CO)C[C@@H]3O[C@H]1C[C@H](N)[C@H](O)[C@H](C)O1 (concentration unit: nM)
difference (LN-18; concentration: 25): -0.017 | difference (LN-18; concentration: 100): -0.0175 | difference (LN-18; concentration: 250): 0.0434 | difference (LN-18; concentration: 1000): 0.361 | difference (LN-18; concentration: 2500): 0.899 | difference (SK-OV-3; concentration: 25): -0.00185 | difference (SK-OV-3; concentration: 100): 0.13 | difference (SK-OV-3; concentration: 250): 0.133 | difference (SK-OV-3; concentration: 1000): 0.252 | difference (SK-OV-3; concentration: 2500): 0.93

COc1cc2nccc(Oc3ccc(NC(=O)C4(C(=O)Nc5ccc(F)cc5)CC4)cc3)c2cc1OC (concentration unit: uM)
difference (H1299; concentration: 0.5): 0.0394 | difference (H1299; concentration: 1): -0.122 | difference (H1299; concentration: 2.5): -0.0701 | difference (H1299; concentration: 5): 0.0398 | difference (H1299; concentration: 10): 0.0491

Cn1c(=O)n(-c2ccc(C(C)(C)C#N)cc2)c2c3cc(-c4cnc5ccccc5c4)ccc3ncc21 (concentration unit: nM)
difference (H1299; concentration: 10): 0.158 | difference (H1299; concentration: 50): 0.191 | difference (H1299; concentration: 100): 0.157 | difference (H1299; concentration: 250): 0.0684 | difference (H1299; concentration: 500): 0.0286

Cc1[nH]c2ccccc2c1CCNCc1ccc(/C=C/C(=O)NO)cc1 (concentration unit: nM)
difference (LN-18; concentration: 10): 0.22 | difference (LN-18; concentration: 50): 0.459 | difference (LN-18; concentration: 100): 0.491 | difference (LN-18; concentration: 250): 0.528 | difference (LN-18; concentration: 500): 0.494 | difference (SK-OV-3; concentration: 10): 0.269 | difference (SK-OV-3; concentration: 50): 1.12 | difference (SK-OV-3; concentration: 100): 1.16 | difference (SK-OV-3; concentration: 250): 1.1 | difference (SK-OV-3; concentration: 500): 1.13

O=C(NOC[C@H](O)CO)c1ccc(F)c(F)c1Nc1ccc(I)cc1F (concentration unit: uM)
difference (H1299; concentration: 0.05): -0.0791 | difference (H1299; concentration: 0.1): -0.114 | difference (H1299; concentration: 0.25): -0.172 | difference (H1299; concentration: 1): -0.174 | difference (H1299; concentration: 5): -0.199

COc1cc(Nc2ncc3c(n2)-c2ccc(Cl)cc2C(c2c(F)cccc2OC)=NC3)ccc1C(=O)O (concentration unit: nM)
difference (H1299; concentration: 10): -0.0235 | difference (H1299; concentration: 50): -0.0295 | difference (H1299; concentration: 250): 0.00737 | difference (H1299; concentration: 500): 0.159 | difference (H1299; concentration: 1000): 0.136

C[C@@H](Oc1cc(-c2cnn(C3CCNCC3)c2)cnc1N)c1c(Cl)ccc(F)c1Cl (concentration unit: uM)
difference (H1299; concentration: 0.25): 0.0337 | difference (H1299; concentration: 1): -0.111 | difference (H1299; concentration: 2.5): -0.0387 | difference (H1299; concentration: 5): 0.194 | difference (H1299; concentration: 10): 0.228
